Rows were chosen to be rich in hits. Some 3% of all compounds tested hit in one or more screens of this group.
PP5 primary – PP5 (human) phosphatase inhibition | purified PP5c, OMFP substrate fluorescence | inhibition, % at 6.7 µM | AID 1987 | 0.18% of 320,000 active | P53041;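 active means inhibition above the campaign's mean inhibition across all tested compounds plus 3 SD, cut at about 9.5% in these data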;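 further: 0% = DMSO only and 100% = 100 µM cantharidin control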
PAFAH2 inh – inhibitors of human PAFAH2 | Q99487 | recombinant PAFAH2, FP-rhodamine activity probe, fluorescence polarization | inhibition, % at 3.39 µM | 0.99% of 340,000 active;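 active means inhibition above the mean over all tested compounds plus 3 SD, cut at about 30% in these data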;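 further: inhibitors block probe labeling of enzyme so polarization drops; 0% = enzyme with DMSO and 100% = wells lacking PAFAH2 protein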
pPAFAH inh – pPAFAH (human) enzyme inhibition | Q13093 | recombinant pPAFAH, FP-rhodamine probe fluorescence polarization | inhibition, % at 3.39 µM | 1.5% of 330,000 active | AID 463082;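 active means inhibition above the mean inhibition across the screen plus 3 SD, cut at about 25% in these data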;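 further: inhibitors block binding of the rhodamine activity-based probe so polarization drops; 0% = enzyme with DMSO and 100% = wells lacking pPAFAH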
Target sequence (Q13093 whole entry, looked up): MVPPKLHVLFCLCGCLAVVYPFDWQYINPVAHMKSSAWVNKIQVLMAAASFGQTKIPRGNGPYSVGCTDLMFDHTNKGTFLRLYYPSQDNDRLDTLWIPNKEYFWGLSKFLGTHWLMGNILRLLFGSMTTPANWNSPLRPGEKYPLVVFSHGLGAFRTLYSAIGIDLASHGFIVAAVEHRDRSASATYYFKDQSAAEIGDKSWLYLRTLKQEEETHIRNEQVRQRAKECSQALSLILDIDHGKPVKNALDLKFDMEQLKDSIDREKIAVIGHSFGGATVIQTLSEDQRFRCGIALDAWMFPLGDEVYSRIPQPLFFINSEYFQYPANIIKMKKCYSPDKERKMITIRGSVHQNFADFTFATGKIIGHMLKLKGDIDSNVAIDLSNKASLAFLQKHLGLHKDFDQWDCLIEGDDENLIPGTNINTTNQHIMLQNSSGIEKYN
PAFAH1B2 FP inh – PAFAH1B2 (human) inhibition | P68402 | recombinant PAFAH1B2, FP-rhodamine activity probe, fluorescence polarization | inhibition, % at 3.39 µM | 1.2% of 340,000 active | AID 492953;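 active means inhibition above the mean of all tested compounds plus 3 SD, cut at about 24% in these data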;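 further: 0% = enzyme with DMSO and 100% = wells lacking PAFAH1B2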
Fh CTSL1 inh – counter-screen for PFM18AAP inhibitors: inhibitors of F. hepatica cathepsin L1; AID 1906; recombinant F. hepatica cathepsin L1, Z-Leu-Arg-MCA fluorescence; inhibition, % at 5.96 µM; 0.49% of 300,000 active;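 active means inhibition above the mean of all tested compounds plus 3 SD, set per screening campaign, cut at about 17% in these data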;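 further: 0% = plate median of test compound wells and 100% = 1 µM Z-Phe-Ala-diazomethylketone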
PAFAH1B3 inh – inhibitors of human PAFAH1B3; recombinant PAFAH1B3, FP-rhodamine probe, fluorescence polarization; inhibition, % at 3.39 µM; 0.28% of 340,000 active;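 active means inhibition above the screen-wide average of all tested compounds plus 3 SD, cut at about 25% in these data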;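 further: 0% = enzyme with DMSO only and 100% = wells lacking PAFAH1B3 protein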
Active calls of the source: *; / = no result given; ! = not active in a repeat.

SMILES	PP5 primary	PAFAH2 inh	pPAFAH inh	PAFAH1B2 FP inh	Fh CTSL1 inh	PAFAH1B3 inh
O=C1CCC/C=C\C[C@@H](CC(=O)N(CCO)Cc2ccccc2)C(=O)N[C@H](Cc2c[nH]c3ccccc23)CO1	/	10	-4	5	/	5
COc1cccc(OCCCCN2CC(C)OC(C)C2)c1 (configuration not stated)	4	5	0	-1	-4	2
C[C@@H]1NC(=O)c2cc([N+](=O)[O-])cc(I)c2OCC[C@@H](C(N)=O)NC(=O)[C@H](CCCCN)NC1=O	2	-4	7	1	-4	6
CC(/C=C1\SC(=S)N(CCCC(=O)Nc2ccc(C(=O)O)c(O)c2)C1=O)=C\c1ccccc1	1	/	31*	/	4	/
Cc1ccc(N(CCC#N)C(=O)COC(=O)c2ccccn2)cc1	1	14	-1	-2	-2	-2
COC(=O)C1CCN(C(=O)COC(=O)c2ccc3[nH]c4c(c3c2)CCCC4)CC1	1	8	3	0	-4	6
CCOC(=O)CC(C#N)c1cn(C)c2ccccc12 (configuration not stated)	0	-4	3	0	28*	-1
COc1ccc(CN(CC(=O)NCC2CCCO2)C(=O)CCC(=O)Nc2nccs2)cc1 (configuration not stated)	0	-8	1	3	-4	4
CCc1ccc(NC(=O)COC(=O)/C=C/c2c(C)nn(C3CCS(=O)(=O)C3)c2Cl)cc1 (configuration not stated)	2	-3	7	-3	-4	5
O=C(O/N=C/c1ccc(Br)cc1)c1ccc(F)cc1	0	67*	-2	45*	3	2
Clc1ccccc1OCc1nc(-c2ccc(Br)o2)no1	1	-5	-5	5	7	8
CN(C)CCCN(C(=O)c1ccc(S(=O)(=O)N2CCCCCC2)cc1)c1nc2c(F)cc(F)cc2s1	-2	2	-2	1	0	1
CC(=O)Nc1ccc(S(=O)(=O)N2CCC(C(=O)NCCc3ccc(Cl)cc3)CC2)cc1	/	0	/	27*	/	0
Cc1ccc(S(=O)(=O)CCC(=O)Oc2ccc(-c3nnco3)cc2)cc1	1	-6	29*	5	-25	1
COc1ccc2c(-c3ccccc3)cc(SCC(=O)N(C)C)nc2c1	3	5	33*	-1	1	5
COc1cccc(COC(=O)c2ccc3c(c2)NC(=O)C(C)S3)c1OC (configuration not stated)	1	5	5	-2	7	0
CCS(=O)(=O)N1CCC(C(=O)Oc2ccc(C)c(C)c2)CC1	3	-2	2	5	1	2
O=[N+]([O-])c1ccc(COc2cccc(CN3CCCCC3)c2)cc1	/	-6	/	6	/	12
CC1CCCCC1NC(=O)CSc1nnc(COc2ccc(Cl)cc2)o1 (configuration not stated)	1	-13	-1	29*	3	10
O=C1CC(=C2c3ccccc3-c3ccccc32)C(=O)N1CCN1CCN(c2cccc(Cl)c2)CC1	4	-6	26*	-2	0	1
COc1ccc(CN2C[C@]3(CO)O[C@@H](CO)C[C@@H]3S2(=O)=O)cc1	/	-1	7	1	/	6
O=C(CCN1C(=O)/C(=C\C=C\c2ccccc2)SC1=S)Nc1ccccc1C(=O)O	2	9	30*	5	5	8
CN1CCc2cccc3c2[C@H]1Cc1ccc(O)c(O)c1-3	1	8	25*!	0	-6	7
O=C(c1ccc2c(=O)n3c(nc2c1)CCC3)N1CCN(S(=O)(=O)c2ccccc2Br)CC1	/	6	/	4	/	12
Cc1ccc(-c2nc3ccsc3c(=O)o2)cc1	1	66*	2	-1	4	11
CC1CC(C)CN(CCC(=O)Nc2ccc(Br)cc2)C1 (configuration not stated)	-2	0	1	1	18*	-3
CN(C(=O)c1cccc(NC(=O)Cc2cccc(NC(=O)C3CCCN(C(=O)c4ccccc4)C3)c2)c1)C1CCC1 (configuration not stated)	/	1	/	2	/	3
CC1(OC(=O)c2ccco2)C(=O)C=C2C=C(c3ccsc3)OC=C2C1=O (configuration not stated)	1	/	50*	/	-3	/
CC1CCCCC1NC(=O)COC(=O)c1c2c(nc3ccccc13)/C(=C/c1ccco1)CC2 (configuration not stated)	2	27	31*	6	1	13
COc1ccc(OC)c(CCNC(=O)c2ccc3c(=O)[nH]c4c(C(=O)NC(C)C)sc(=S)n4c3c2)c1	2	60*	22	24*	-1	21

Screening results from PubChem BioAssay.
